# Laboratory results published in PubChem BioAssay AID1159580 (chemical genetic matrix, 2015).
# The campaign covered roughly 5,500 compounds. About 2,000 (36%) were called active. Not shown: some 18% with an inconclusive outcome. The list shows a part of the results. Values without a mark were called inactive. Cut-off read from the data, not from the text of the source: active = normalized growth mostly below about 0.91 (no sharp cut-off); inconclusive = no clear call, values can overlap the other calls; inactive = mostly above about 0.92.
# Experiment: chemical genetic growth profiling, strain panel (AID 1159580);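 note: tested at 20 µM; growth read once vehicle control cultures reached saturation at 30 °C; 1 = growth at the plate median or of vehicle wells; lower values mean less growth of the strain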
# Details: S. cerevisiae deletion strains, growth OD
smiles,measurement,setting,value
O=C(NC(=O)c1c(F)cccc1Cl)OCc1ccc(Cl)cc1Cl,normalized growth,"locus YAR019C, strain CDC15, stronger effect = lower value",0.987
same,normalized growth,"locus YBL105C, strain PKC1, stronger effect = lower value",0.981
same,normalized growth,"locus YBR135W, strain CKS1, stronger effect = lower value",0.975
same,normalized growth,"locus YBR136W, strain MEC1, stronger effect = lower value",0.984
same,normalized growth,"locus YBR160W, strain CDC28, stronger effect = lower value",0.976
same,normalized growth,"locus YDL017W, strain CDC7, stronger effect = lower value",0.99
same,normalized growth,"locus YDL028C, strain MPS1, stronger effect = lower value",0.978
same,normalized growth,"locus YDL101C, strain DUN1, stronger effect = lower value",0.989
same,normalized growth,"locus YDL108W, strain KIN28, stronger effect = lower value",0.976
same,normalized growth,"locus YDL132W, strain cdc53, stronger effect = lower value",0.984
same,normalized growth,"locus YDL214C, strain PRR2, stronger effect = lower value",0.879
same,normalized growth,"locus YDR052C, strain DBF4, stronger effect = lower value",0.978
same,normalized growth,"locus YDR054C, strain cdc34, stronger effect = lower value",0.979
same,normalized growth,"locus YDR226W, strain ADK1, stronger effect = lower value",0.983
same,normalized growth,"locus YDR477W, strain SNF1, stronger effect = lower value",0.915
same,normalized growth,"locus YER123W, strain YCK3, stronger effect = lower value",0.848
same,normalized growth,"locus YER133W, strain GLC7, stronger effect = lower value",0.893
same,normalized growth,"locus YFL009W, strain cdc4, stronger effect = lower value",0.985
same,normalized growth,"locus YFL029C, strain CAK1, stronger effect = lower value",0.987
same,normalized growth,"locus YFR003C, strain YPI1, stronger effect = lower value",0.98
same,normalized growth,"locus YFR019W, strain FAB1, stronger effect = lower value",0.941
same,normalized growth,"locus YFR028C, strain CDC14, stronger effect = lower value",0.988
same,normalized growth,"locus YGR040W, strain KSS1, stronger effect = lower value",0.9
same,normalized growth,"locus YGR052W, strain FMP48, stronger effect = lower value",0.9
same,normalized growth,"locus YGR092W, strain DBF2, stronger effect = lower value",0.831
same,normalized growth,"locus YHR030C, strain SLT2, stronger effect = lower value",0.63 (active)
same,normalized growth,"locus YHR079C, strain IRE1, stronger effect = lower value",0.873
same,normalized growth,"locus YHR082C, strain KSP1, stronger effect = lower value",0.95
same,normalized growth,"locus YHR205W, strain SCH9, stronger effect = lower value",0.731
same,normalized growth,"locus YIL147C, strain SLN1, stronger effect = lower value",0.986
same,normalized growth,"locus YJL095W, strain BCK1, stronger effect = lower value",0.845
same,normalized growth,"locus YJL128C, strain PBS2, stronger effect = lower value",0.927
same,normalized growth,"locus YJL157C, strain FAR1, stronger effect = lower value",0.878
same,normalized growth,"locus YJR016C, strain ILV3, stronger effect = lower value",0.974
same,normalized growth,"locus YJR066W, strain TOR1 (second series), stronger effect = lower value",0.869
same,normalized growth,"locus YJR066W, strain TOR1, stronger effect = lower value",0.884
same,normalized growth,"locus YKL048C, strain ELM1, stronger effect = lower value",0.905
same,normalized growth,"locus YKL067W, strain YNK1, stronger effect = lower value",0.9
same,normalized growth,"locus YKL101W, strain HSL1, stronger effect = lower value",0.863
same,normalized growth,"locus YKL193C, strain SDS22, stronger effect = lower value",0.985
same,normalized growth,"locus YKL203C, strain TOR2, stronger effect = lower value",0.914
same,normalized growth,"locus YLR113W, strain HOG1, stronger effect = lower value",0.71 (active)
same,normalized growth,"locus YLR133W, strain CKI1, stronger effect = lower value",0.876
same,normalized growth,"locus YLR403W, strain SFP1, stronger effect = lower value",0.854
same,normalized growth,"locus YML070W, strain DAK1, stronger effect = lower value",0.858
same,normalized growth,"locus YMR001C, strain CDC5, stronger effect = lower value",0.985
same,normalized growth,"locus YMR205C, strain PFK2 (second series), stronger effect = lower value",0.906
same,normalized growth,"locus YMR277W, strain FCP1, stronger effect = lower value",0.98
same,normalized growth,"locus YNL006W, strain LST8, stronger effect = lower value",0.983
same,normalized growth,"locus YNL020C, strain ARK1, stronger effect = lower value",0.818
same,normalized growth,"locus YNL161W, strain CBK1, stronger effect = lower value",0.974
same,normalized growth,"locus YNL183C, strain NPR1, stronger effect = lower value",0.875
same,normalized growth,"locus YNL207W, strain RIO2, stronger effect = lower value",0.966
same,normalized growth,"locus YNL222W, strain SSU72, stronger effect = lower value",0.978
same,normalized growth,"locus YNL307C, strain MCK1 (second series), stronger effect = lower value",0.828
same,normalized growth,"locus YOL078W, strain AVO1, stronger effect = lower value",0.983
same,normalized growth,"locus YOL136C, strain PFK27, stronger effect = lower value",0.851
same,normalized growth,"locus YOR061W, strain CKA2, stronger effect = lower value",0.899
same,normalized growth,"locus YOR119C, strain RIO1, stronger effect = lower value",0.961
same,normalized growth,"locus YOR231W, strain MKK1, stronger effect = lower value",0.835
same,normalized growth,"locus YOR329C, strain SCD5, stronger effect = lower value",0.978
same,normalized growth,"locus YPL031C, strain PHO85, stronger effect = lower value",0.887
same,normalized growth,"locus YPL153C, strain RAD53, stronger effect = lower value",0.914
same,normalized growth,"locus YPL204W, strain HRR25, stronger effect = lower value",0.867
same,normalized growth,"locus YPL209C, strain IPL1, stronger effect = lower value",0.979
same,normalized growth,"locus YPL256C, strain CLN2, stronger effect = lower value",0.711 (active)
same,normalized growth,"locus YPR025C, strain CCL1, stronger effect = lower value",0.976
same,normalized growth,"locus YPR106W, strain ISR1, stronger effect = lower value",0.966
same,normalized growth,"locus YPR111W, strain DBF20, stronger effect = lower value",0.949
same,normalized growth,"strain NNK1, stronger effect = lower value",0.977
same,normalized growth,"strain TSCII, stronger effect = lower value",0.979
